Data published in the supplement of paper PMC10338343.
± gives the standard deviation.

Tested on: EfPiwi piRISC loaded with piRNA #1 (26 nt)
Test: pre-steady-state target cleavage rate (min^-1); auxiliary factor: 500 nM Ephydatia muelleri Gtsf1; guide: piRNA #1 5'p-UGAGGUAGUAGGUUGUAUAGUAUCCA; MIWI and MILI are mouse PIWI proteins and EfPiwi is from a freshwater sponge; tags in brackets are library labels; higher = faster piRNA-guided slicing of the target
Outline: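 With or without 500 nM GTSF1 partner protein, 1 nM active affinity-purified piRISC carrying one synthetic guide was mixed with 0.1 nM transcribed, DNA-blocked target RNA library in HEPES–potassium acetate buffer at 33 °C for 0–8 or 0–960 min. Uncleaved targets were sequenced and normalised to depth and to weakly complementary targets, three trials were pooled, and k3 was capped at 0.0001 min^-1. The pre-steady-state cleavage rate came from a burst-and-steady-state fit.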

Sequence | pre-steady-state target cleavage rate
GGAGAGGAUACUAUACAACCAACUUCCUCA | 0.00313 ± 0.0024
GGAGACCAUACUAUACAACCACUACCUCA | 0.00558 ± 0.0034
GGAGACCUAUGAUAUGUUCCUACUACUCUCA | < 0.0001
GGAGAGGAUACUAUACAACCUUCUACCUGA | 0.00393 ± 0.0023
GGAGUGGAUACUGAUACAACCUACUACCUCA | 0.0129 ± 0.0062
GGAGUGGAUACUAUACAACCUUGUACCUCA | 0.00568 ± 0.0024
GGAGACCUAUGUAUACAACCUACAUGCUCA | < 0.0001
GGAGACGUUACUAUAGAACCUACUACCUCA | 0.0026 ± 0.0023
GGAGAGGAUACUAUACAACCUUACUACCUCA | 0.00845 ± 0.0045
GGAGACCUAUGAUAUGUACCUAUUACCUCA | < 0.0001
GGAGACCUAUGAUAUGAUCCUAGUACCUCA | < 0.0001
GGAGAGGAUACUAUACAACCUACUUCCUGA | 0.00331 ± 0.0022
GGAGACCUUCACUAUACAACCUACUACCUCA | 0.00775 ± 0.0054
GGAGACGAUACUUUACAACCUACUACGUCA | 0.00279 ± 0.0019
GGAGAGGAUACUAUACAACCUACUAGCUGA | 0.00408 ± 0.002
GGAGAGGAUACUAUACAACCAACUAGCUCA | 0.00313 ± 0.0016
GGAGAGGAUACUAUACAACCUACUUGGUCA | 0.00425 ± 0.0034
GGAGUGGAUACUAUACAACCUUGAACCUCA | 0.00462 ± 0.0029
GGAGACCUAUGAUAUCAACCUACUACCAUCA | < 0.0001
GGAGACGAUACUAUACGACCUACUACCUCA | 0.0807 ± 0.028

Sequence | pre-steady-state target cleavage rate
GGAGAGGAUACUAUACAACCCUACUACCUCA | 0.00598 ± 0.0032
GGAGACCUAUGAUAUGUACCUACAUACCUCA | < 0.0001
GGAGUGGAUACUAUACAACCUAGUACGUCA | 0.00381 ± 0.0014
GGAGACCAUACUAUACGAACCUACUACCUCA | 0.0108 ± 0.0042
GGAGACCAUACUAUACAACCUAGUACGUCA | 0.00483 ± 0.0024
GGAGACCAUACUAUACAACGCUACUACCUCA | 0.0082 ± 0.0044
GGAGACGAUACUAUACAACCUACUAGGUCA | 0.0052 ± 0.002
GGAGAGGAUAGUUUACAACCUACUACCUCA | 0.0061 ± 0.0039
GGAGACCAUACUGAUACAACCUACUACCUCA | 0.0368 ± 0.013
GGAGACGAUACUAUACAUCCUUCUACCUCA | 0.00356 ± 0.0021
GGAGACCUAACUAUACAACCACUACCUCA | 0.00546 ± 0.0044
GGAGACCUAUGAUAUGUUCCUACAACGUCA | < 0.0001
GGAGACCUAUGAAUAGAACCUUCUACCUCA | < 0.0001
GGAGACCUAUCUUUACAACCUACUACCUCA | 0.0058 ± 0.0037
GGAGACCUAACUAUACAACCUACUACCUGA | 0.00393 ± 0.002
GGAGAGGCUACUAUACAACCUACUACCUCA | 0.0629 ± 0.022
GGAGACCUAACUAUACCAACCUACUACCUCA | 0.00536 ± 0.0036
GGAGACCUUACUAUACAAGCCUACUACCUCA | 0.00541 ± 0.0031
GGAGACCAUACUAUACAACCUACUAGGUCA | 0.00366 ± 0.0023
GGAGACCUUACUAUACAACCUUCUACCUGA | 0.00341 ± 0.0028
